Among the data in the supplement of paper PMC6555819 are PBM binding z-score values, retold here.

The subject of this assay is LXRb homodimer (NR concentration 270 nM). Nature of the assay: PBM binding z-score (relative to random genomic background probes); higher = stronger binding; sequences stand for … in GC…GCGATTGACAGCGTAGAATGAAGG
An outline of the steps: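 Ligand-free nuclear receptor dimers were bound for 1 h to custom Agilent 4×180K protein-binding microarrays. Detection used antibodies against each partner (one per run). Binding z-scores rest on regression-normalized fluorescence, with random background probes as the reference.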
Turning to AGTCAAAGTTCATCCAGGTAACGTAAGATATGCT, the PBM binding z-score came to 1.6.

On to CTCGAAAGGTCGGTTGAGGTGAGTAGACGGATAA, for which the PBM binding z-score is -0.503.

CCTTACGGGTCACGAGGTTATAGGACGACGAGCG showed a PBM binding z-score of -0.117. As for ATCGAAAGGTCGACGAGGTGACTATACACCGTTT, the figure is 0.252.

For AGAATGAGGTTACGAAAGATCAGGGAAACGCTTG, the PBM binding z-score is -0.578. As for TCTGCTAGGTTAACGATGGTCAGCTAATCTGCTA, the figure is -0.756. As for ATCGAAAGGTCGACGAGGTGAGTATTCACCGTTT, the figure is 0.0468; as for ATATGTAGGTAAGCTGGGGTCATTCAGACTAGGC, 1.58; as for CATACAGGGTCAGCTAGCCCAGAGTAGGGACGGC, 0.0889.

ATCGAAAGATCGAGGTGAGTATAGAGAAAGGGAA came in with a PBM binding z-score of -0.23.

The sequence TCTATTAGTTAAAGGGCAACCGACGAGTCCGTTT gave a PBM binding z-score of 0.427. The value for CCTATTATTTGACCATAAGGGCAACCGAAGCTCG was 1.25; that for AATACACGGTCATCGTAGGCCAGAGTACGCACAG was 0.643. As for CGTCCAAGGGCAAAGGTCAGTGAAGAGATGACGG, the figure is -0.199. As to CCTTACGGGTCACAAGGTTATAGCACGACGAGCG, the PBM binding z-score was determined as 0.114. In the case of GCGACTGGGGCATCAGCAGGTTCCCATAACTTAA, the PBM binding z-score was -1.52. As to AGAACGAGGGCACGCTGAGTTTATAGCAGAGTAG, the PBM binding z-score was -1.07. The sequence GATACAGGGTCAAGGCCAGATTACGCGTATTGAT had a PBM binding z-score of 0.268. Sequence ATACCAAGGTGAACGTGAGGTCGTTGATACTAAC returned a PBM binding z-score of -0.133. Turning to CCTGCTAGGTCTTGGTCAGCTAATCTACAGTATG, the PBM binding z-score is -0.639. As for GCTTGTAGATCAAGGTTACGAAAGACTAAGCTAA, the figure is -0.378. The value for CCTGCTAGGTCATGGTCAGCTACTCTACAGTATG was -0.441.
